High-throughput results (PubChem BioAssay)
TDP1 cell noCPT = qHTS for Inhibitors of human tyrosyl-DNA phosphodiesterase 1 (TDP1): qHTS in cells in absence of CPT | Potency, µM (highest dose often 46.2 µM), without a hit: at the top dose activity change, negative = growth inhibition, most hits filed as inhibitors | DT40 Tdp1-/- hTDP1 cells, no CPT, ATP luminescence, 48 h | 420,000 tested, 15% active; note: potency is the fitted concentration of half-maximal effect; nearly all actives have a fitted effect of over 55% in size
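Growth of hTDP1-complemented DT40 Tdp1-knockout cells is measured by ATP luminescence after at least 48 hr compound exposure at 37 °C, with DMSO substituting for the 20 nM CPT used in the parallel screen.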
IL-1B inflam inh = qHTS for Inhibitors of Inflammasome Signaling: IL-1-beta AlphaLISA Primary Screen | THP-1 LPS/ATP IL-1B secretion, AlphaLISA, 16 h; hits give low values | activity change, % at 57.5 µM | AID 743279, 2014 | 360,000 tested, 4.7% active; in the data active = activity change below about -50%; inconclusive = mostly about -30% to -49%
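Secreted IL-1B measured by AlphaLISA bead assay after 16 h compound exposure of THP-1 cells; compounds (final up to 57.5 uM) added 1 h before LPS (250 ng/mL) and ATP (1.25 mM) stimulation; lower signal means less secretion.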
TDP1 cell CPT = qHTS for Inhibitors of human tyrosyl-DNA phosphodiesterase 1 (TDP1): qHTS in cells in presence of CPT; 420,000 tested, 12% active; chicken DT40 Tdp1-/-;hTDP1 cells + 20 nM CPT, ATP luminescence, 48 h; Potency, µM (top dose mostly 46.2 µM), for inactives: top-dose activity change, negative = growth inhibition, actives largely listed as inhibitors; note: potency is the fitted concentration of half-maximal effect; nearly all actives have a fitted effect of over 55% in size
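Chicken DT40 Tdp1-/- cells stably complemented with human TDP1 were seeded at 400 cells/well in medium containing 20 nM camptothecin, exposed to pin-transferred compounds, and grown at 37 °C for at least 48 hr. Viability was read as ATP luminescence.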
TDP1 inh = qHTS Assay for Inhibitors of Tyrosyl-DNA Phosphodiesterase (TDP1); recombinant TDP1, AlphaScreen DNA substrate cleavage; AID 485290, 2010; Potency, µM (titrated, usually from 130 µM), inactives show at the top dose activity change, negative = inhibition, hits mostly inhibitors; 350,000 tested, 0.28% active; Tyrosyl-DNA phosphodiesterase 1 (Homo sapiens), Q9NUW8; note: potency is the fitted concentration of half-maximal effect; nearly all actives have a fitted effect of over 40% in size
Target sequence (Q9NUW8 whole entry, looked up): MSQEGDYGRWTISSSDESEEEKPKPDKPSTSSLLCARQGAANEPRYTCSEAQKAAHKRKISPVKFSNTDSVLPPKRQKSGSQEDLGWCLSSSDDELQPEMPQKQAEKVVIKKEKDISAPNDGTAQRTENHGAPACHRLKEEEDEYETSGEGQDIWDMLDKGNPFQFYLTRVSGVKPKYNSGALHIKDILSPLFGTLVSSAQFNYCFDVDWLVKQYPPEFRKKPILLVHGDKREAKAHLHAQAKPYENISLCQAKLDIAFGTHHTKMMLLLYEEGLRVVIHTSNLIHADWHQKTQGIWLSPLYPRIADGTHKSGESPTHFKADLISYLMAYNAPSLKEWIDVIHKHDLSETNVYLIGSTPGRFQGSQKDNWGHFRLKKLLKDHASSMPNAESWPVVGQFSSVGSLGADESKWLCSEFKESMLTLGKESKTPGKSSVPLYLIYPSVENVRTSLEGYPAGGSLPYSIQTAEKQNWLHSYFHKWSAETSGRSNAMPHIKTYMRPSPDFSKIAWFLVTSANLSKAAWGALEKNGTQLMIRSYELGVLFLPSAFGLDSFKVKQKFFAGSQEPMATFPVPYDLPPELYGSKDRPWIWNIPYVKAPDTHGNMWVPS
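AlphaScreen read-out: signal falls as enzyme removes the 3' tyrosine-FITC from a 5'-biotinylated DNA oligo (15 nM, 5 min, RT). Enzyme was E. coli-made recombinant Tdp1 at 1 nM, exposed to compound for 15 min beforehand; beads 10 ug/ml, 10 min.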
CtBP-E1A blk = qHTS Assay for Inhibitors of the CtBP/E1A Interaction; CtBP / adenovirus E1A interaction (AlphaScreen); AlphaScreen GST-E1A/His-CtBP binding, 1536-well; hits give low values; activity change, % (test concentration not listed); 340,000 tested, 0.49% active; AID 651724, 2012; in the data active = activity change below about -65%; inconclusive = mostly about -30% to -63%
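In 5 uL wells, 23 nL compound meets equimolar GST-E1A and His-CtBP (5X stock 125 nM each) for 2 h, 37 °C. Beads (5X, 50 ug/mL) then 1 h, 37 °C, dark.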
Six1-Eya2 blk = qHTS Assay for Inhibitors of the Six1/Eya2 Interaction; activity change, % (no concentration beside the values); AlphaScreen GST-Six1/His-Eya2 binding, biochemical; hits give low values; AID 651725, 2012; 360,000 tested, 0.56% active; in the data active = activity change below about -65%; inconclusive = mostly about -30% to -63%
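Compounds are tested against tagged Six1 and Eya2 proteins bridged by glutathione donor and nickel acceptor beads; after a one-hour incubation at 37 °C without light, AlphaScreen emission is recorded.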
Starred values were filed as active, the others as inactive; ? = inconclusive; · = not tested or not shown; ! = not confirmed by another sample; [ ] = dose if it differs, or a comment. Shown are actives, neighbours in structure and some others; about 18% of the full set was active somewhere. Unless noted, calls come from the whole dose curve; as a rule, active = well fitted curve in the direction sought with a large enough effect; inconclusive = small, poorly fitted or top-dose-only effect, or another doubt; inactive = no such curve, though single readings can be large; an effect the other way counts as inactive or inconclusive. % is set by controls: 0 for no effect and ±100 for the full control effect.

SMILES | TDP1 cell noCPT | IL-1B inflam inh | TDP1 cell CPT | TDP1 inh | CtBP-E1A blk | Six1-Eya2 blk
O=c1c(-c2ccccc2)coc2cc(O)cc(O)c12 | -19% | · | -4% | -12%[56.1 µM] | · | ·
N#Cc1ccc(CS(=O)(=O)c2nc3ccccc3s2)cc1 | · | · | · | 7% | · | ·
Cc1ccc(S(=O)(=O)N2CCCCC2CCNC(=O)C(=O)NC2CCCC2)cc1 (stereo not given) | 21µM* | 7 | ? | 9% | 2 | 0
O=C(Nc1nccs1)c1ccc(CSc2nnnn2-c2ccccc2)cc1 | -59% | ? | 13µM* | -4% | -79* | -68*
Cc1sc2nc(CSCC(=O)N(C)c3ccccc3)[nH]c(=O)c2c1C | 16µM* | -10 | 23µM* | 8% | -5 | -6
COc1cccc(-c2nnc(SCCC(=O)O)n2C)c1 | 2% | -8 | 5% | 7% | -2 | 0
Cc1cc(OCC(=O)NCCc2nc3ccccc3[nH]2)cc(C)c1Cl | 12µM* | · | 12µM* | 5%[2.28 µM] | · | ·
Cn1c(SCC(=O)NNC(=O)Nc2ccc(Cl)cc2)nnc1-c1ccccc1 | -4% | -4 | -3% | · | 5 | -6
O=C(NC(c1ccc2c(c1)OCO2)c1ccccn1)C1CCN(CCOc2ccc(Cl)cc2Cl)CC1 (stereo not given) | ? | ? | ? | · | -22 | -20
C/C(=N\NC(=O)c1cc(C)nc2ccccc12)c1ccncc1 | 5% | 37 | -22% | 1% | -8 | -3
C=Cc1ccc(Cn2c(C(=O)O)c(CNCc3ccccc3)c3ccc(C)cc32)cc1 | 4.6µM* | · | 7.3µM* | 8% | · | ·
CCOc1ccc(/C=N/NC(=O)c2ccc(Cn3cc([N+](=O)[O-])cn3)o2)cc1 | -23% | -4 | -20% | 0% | -10 | -1
N#Cc1c(-c2ccc(Cl)cc2)c(-c2ccc(Cl)cc2)nn(CCOC(=O)CCC(=O)O)c1=O | ? | 13 | 10µM* | · | -2 | -2
COc1ccc(/C=N/NC(=O)c2csc(-n3nc(C)cc3C(F)(F)F)n2)cc1 | 21µM* | -16 | ? | 5% | 1 | 2
C/C(=N\Nc1cc(N2CCOCC2)ncn1)c1ccc(O)cc1 | ? | -95* | 8.2µM* | · | -5 | -20
Cc1cc(NC(=O)COc2ccccc2C)ccc1NC(=O)c1cccs1 | 12µM* | -62* | -61% | -14% | 0 | -1
CSc1nnc2c(n1)OC1(Nc3ccccc3-2)C(=O)Nc2ccccc21 (stereo not given) | 16µM* | 10 | ? | 0% | · | -1
C/C(=N\OC(=O)c1c(-c2ccccc2Cl)noc1C)c1ccncc1 | -4% | -145* | 16% | · | -4 | 15
Cc1cc(-c2ccc(C)c(S(=O)(=O)NCc3ccc(Cl)cc3)c2)on1 | ? | · | -12% | -2% | · | ·
O=C(CN1CCOCC1)N/N=C/c1cc2ccccc2nc1Cl | ? | -10 | ? | 0% | -10 | -10
CCN1CCc2c(sc(NC(=O)Cc3ccccc3)c2C(=O)OC)C1 | ? | ? | 12µM* | · | -4 | -15
O=C(Cc1ccc(NS(=O)(=O)c2ccc(F)cc2)cc1)NCc1ccccc1 | 23µM* | 19 | ? | -1% | 6 | -6
Cc1nn(C(=O)c2ccccc2)c(C)c1Sc1ccc(Cl)cc1 | 8.2µM* | · | ? | -1%[12.3 µM] | · | ·
COc1cc(NC(=O)Cn2cnc3ccccc3c2=O)c(OC)cc1Cl | 25% | -15 | -18% | -2% | 5 | -2
Cc1onc(-c2ccccc2Cl)c1C(=O)NNC(=O)c1ccc(F)cc1 | -1% | -1 | 3% | 10% | 1 | -1
SMILES | TDP1 cell noCPT | IL-1B inflam inh | TDP1 cell CPT | TDP1 inh | CtBP-E1A blk | Six1-Eya2 blk
N#Cc1cccc(C(c2nnnn2CCc2ccccc2)N2CCN(C3CCCCC3)CC2)c1 (stereo not given) | 18µM* | ? | ? | 0% | 9 | 5
CCOC(=O)c1cccc(Nc2nc(-c3cccnc3)nc3ccccc23)c1 | 10µM* | -108* | 23µM* | 7% | -17 | -17
CCOC(=O)C1=C(C)N(C)C(=O)NC1c1cccc2ccccc12 (stereo not given) | 26µM* | 51 | ? | · | 8 | -2
CCC(C)NC(=O)c1ccccc1NC(=O)C1COc2ccccc2O1 (stereo not given) | ? | 8 | -25% | -8% | · | 1
CCOC(=O)c1ccccc1NC(=O)N1CCN(Cc2cc(=O)n3nc(-c4ccccc4)sc3n2)CC1 | -5% | · | -2% | 0% | · | ·
O=C(CNCc1ccccc1Cl)Nc1ccc(C(=O)N2CCCCC2)cc1 | ? | 15 | ? | 5% | -3 | 3
O=C(O)c1ccc(N2C(=O)CSC2=S)cc1 | ? | -62* | ? | · | 2 | -14
COc1cc(OCc2ccccc2)c(C(=O)/C=C/c2ccc3c(c2)OCO3)c(OC)c1OC | ? | -91* | ? | · | -2 | 9
Cc1cc2c(c(-c3cnccn3)c1)OC(CNC(=O)c1cc(Cl)ccc1F)C2 (stereo not given) | -14% | · | 14% | · | · | ·
Cc1cc(C)n(C(C)CNS(=O)(=O)c2ccc(C)c(C)c2)n1 (stereo not given) | -23% | 0 | -13% | 0% | 1 | 16
O=C(NC(c1ccc(Cl)cc1)c1cc(Cl)c2cccnc2c1O)c1cccnc1 (stereo not given) | 4.1µM* | ? | 5.2µM* | 5% | -4 | -17
Cn1c(NCCOc2ccccc2)nc2cc(-c3ccc(F)cc3)sc2c1=O | ? | 2 | ? | · | 29 | 19
CCc1nc2c(OCc3cccc(Cl)c3)cccn2c1N(C)C(=O)C1CC1 | ? | -21 | 16µM* | · | -3 | -21
CC(O)[C@H]1CNC(=O)C(=O)N1CCc1cccc2ccccc12 (stereo not given in full) | -10% | 21 | -1% | -1% | · | 0
CCOc1cc(/C=C(\C#N)c2[nH]nc(N)c2C#N)ccc1O | 10µM* | -65* | ? | 7% | -81* | -67*
